Conditions in all cases: concentration: 1 μM, replicates: in singlicate; n = 1
Assay [1] deals with TLK1.
For assay [2], the system named is TLK2.
Assay [3] relates to TNIK.
Assay [4] relates to TNK1.
Assay [5] relates to TNK2.
The subject of assay [6] is TNNI3K.
For assay [7], the system named is T1, TRKA.
T1 construct: gene NTRK1

The subject of assay [8] is TRKB.
Assay [9] deals with T2, TRKC.
T2 construct: gene NTRK3

The subject of assay [10] is TRPM6.
Assay [11] relates to TSSK1B.
The subject of assay [12] is TSSK3.
Assay [13] has as its system TTK.
For assay [14], the system named is TXK.
In assay [15] the test system is TYK2(JH1domain-catalytic).
Assay [16] concerns TYK2(JH2domain-pseudokinase).
Assay [17] relates to TYRO3.
Assay [18] deals with ULK1.
Assay [19] concerns ULK2.
For assay [20], the system named is ULK3.

Experimental findings from article PMC5540273 (PLoS ONE, 2017) are described below.
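Further: KINOMEscan kinase panel screen.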

Take `O=c1cc(N2CCOCC2)nc2n(Cc3cccc(Cl)c3Cl)c3ccccc3n12` [GSK2299009]: the “%Inh” value in assay [1] came to 2%; in assay [2] it was 0%; in assay [3], 1%; in assay [4] it was 6%; in assay [5] it was 9%; in assay [6], 17%. The “%Inh” value is given as 18% in [7]; 0% in assay [8]; 0% in assay [9]; 36% in [10]; 10% in assay [11]; 20% in [12]. Moreover, the “%Inh” value in assay [13] is listed as 8%; in [14], 0%; in assay [15], 0%; in [16], 0%; in [17], 0%; in assay [18], 18%. The “%Inh” value is reported as 0% in [19] and 2% in assay [20].
With `COc1cc2ncnc(Nc3cccc(Br)c3)c2cc1OC.Cl` [GI230329], the “%Inh” value in assay [1] is on record as 0%; in assay [2], 0%; in assay [3] it was 10%; in assay [4], 0%; in assay [5], 8%; in assay [6], 15%. Also, the “%Inh” value in assay [7] turned out to be 45%; in assay [8] it was 32%; in [10], 0%; in [11], 0%; in [12], 16%; in [13], 0%. Besides, the “%Inh” value in [14] worked out at 4%; in [16] it was 23%; in [17] it was 3%; in [18], 9%; in assay [19], 0%; in [20] it was 17%.
Take `Cc1c(Cn2c3ccccc3n3c(=O)cc(N4CCOCC4)nc23)cccc1C(F)(F)F` [GSK2306394]: the “%Inh” value stood at 5% in assay [1]; 0% in assay [2]; 0% in assay [3]; 0% in assay [4]; 3% in assay [5]; 0% in assay [6]. For the same compound, the “%Inh” value was found to be 0% in assay [7]; 0% in [8]; 0% in assay [9]; 0% in assay [10]; 3% in assay [11]; 0% in [12]. Further, the “%Inh” value is given as 27% in assay [13]; 0% in assay [14]; 26% in [15]; 0% in assay [16]; 0% in assay [17]; 21% in assay [18]. The “%Inh” value in assay [19] turned out to be 0%; in assay [20], 7%.
For `CS(=O)(=O)Cc1ccc(Nc2nccc(-c3c(-c4cccc(NC(=O)C5CCCCC5)c4)nn4ncccc34)n2)cc1` [GSK350559], the “%Inh” value is recorded as 16% in [1]; 0% in assay [2]; 0% in assay [3]; 29% in assay [4]; 13% in assay [5]; 0% in assay [6]. The “%Inh” value in assay [7] is reported as 39%; in [8], 16%; in assay [9] it was 27%; in assay [10], 0%; in [11], 14%; in [12] it was 8%. Besides, the “%Inh” value in assay [13] is given as 0%; in assay [14], 17%; in assay [15] it was 0%; in assay [16] it was 12%; in [17] it was 18%; in assay [18] it was 5%. For the same compound, the results for the “%Inh” value in [19] and in assay [20] were 20% and 18%, respectively.
Consider `O=C1NC(=O)C(c2ccc(Cl)cc2)=C1Nc1cccc(Cl)c1` [SB-317651], for which the “%Inh” value was found to be 12% in assay [1]; 0% in assay [2]; 0% in assay [3]; 0% in assay [4]; 0% in assay [5]; 0% in assay [6]. The “%Inh” value in assay [7] is recorded as 23%; in assay [8], 21%; in assay [9] it was 0%; in assay [10] it was 0%; in assay [11] it was 0%; in assay [12], 18%. The “%Inh” value came out at 0% in assay [13]; 12% in assay [14]; 0% in assay [15]; 0% in [16]; 0% in assay [17]; 11% in assay [18]. The “%Inh” value in assay [19] amounted to 25%; in assay [20] it was 1%.
Turning to `FC(F)(F)c1ccccc1-c1cc(-c2c[nH]nc2-c2ccccn2)ccn1` [GW679396], the “%Inh” value was 0% in assay [1]; 0% in assay [2]; 18% in [3]; 1% in assay [4]; 0% in [5]; 0% in [6]. The “%Inh” value came to 39% in assay [7]; 0% in assay [8]; 0% in [9]; 3% in assay [10]; 1% in assay [11]; 4% in assay [12]. Also, the “%Inh” value was 0% in [13]; 0% in assay [14]; 0% in assay [15]; 0% in assay [16]; 13% in assay [17]; 0% in assay [18]. The “%Inh” value in assay [19] and in assay [20] was 0% each time.
Consider `Fc1ccc(-c2nc3n(c2-c2ccncc2)CCS3)cc1` [GI98581], for which the “%Inh” value amounted to 0% in [1]; 0% in assay [2]; 18% in [3]; 0% in [4]; 11% in assay [5]; 2% in assay [6]. For the same compound, the “%Inh” value was found to be 11% in assay [7]; 0% in assay [8]; 17% in assay [9]; 23% in assay [10]; 0% in [11]; 22% in [12]. For the same compound, the “%Inh” value is on record as 0% in [13]; 0% in assay [14]; 8% in [15]; 11% in assay [16]; 0% in assay [17]; 2% in [18]. Further, the “%Inh” value in assay [19] and in [20] was 0% each time.
Regarding `Cc1cccc2c(-c3ccncn3)c(-c3ccc(F)cc3)nn12` [GW515532], the “%Inh” value in assay [1] was found to be 6%; in assay [2], 0%; in [3], 8%; in assay [4], 0%; in assay [5], 0%; in assay [6], 0%. The “%Inh” value in assay [7] worked out at 2%; in assay [8] it was 0%; in assay [9], 7%; in assay [10] it was 0%; in assay [11], 16%; in assay [12], 0%. In addition, the “%Inh” value turned out to be 14% in [13]; 12% in assay [14]; 30% in [15]; 24% in assay [16]; 0% in assay [17]; 19% in assay [18]. Further, the “%Inh” value came to 0% in assay [19] and 10% in assay [20].
Consider `COc1cccc(C2=C(Nc3cc(Cl)c(O)c(Cl)c3)C(=O)NC2=O)c1` [SB-390767], for which the “%Inh” value was found to be 0% in [1]; 0% in assay [2]; 0% in [3]; 23% in assay [4]; 26% in [5]; 13% in assay [6]. Besides, the “%Inh” value in assay [7] is 0%; in assay [8], 0%; in [9], 0%; in assay [10], 15%; in assay [11], 0%; in assay [12], 16%. Besides, the “%Inh” value in [13] is listed as 7%; in assay [14], 15%; in assay [15], 28%; in assay [16] it was 39%; in [17], 29%; in assay [18] it was 32%. The “%Inh” value in assay [19] is on record as 0%; in assay [20] it was 13%.
Consider `Cc1ccc(NC(=O)Nc2ccc(Cl)cc2)cc1-c1ccc(C(=O)Nc2ccncc2)cc1` [GSK1398472], for which the “%Inh” value in [1] is 0%; in [2] it was 0%; in [3] it was 0%; in assay [4], 0%; in assay [5], 16%; in assay [6], 25%. The “%Inh” value in assay [7] amounted to 0%; in [8], 0%; in [9], 9%; in [10], 14%; in assay [11] it was 0%; in [12], 11%. The “%Inh” value turned out to be 0% in assay [13]; 47% in [14]; 62% in assay [15]; 13% in assay [16]; 4% in [17]; 8% in [18]. For the same compound, the “%Inh” value in assay [19] and in assay [20] was 0% in each case.
Take `COC(=O)c1cccc(NC(=O)NC2CCN(c3ccnc(Nc4ccc(OC)cc4)n3)C2)c1` (stereo not drawn) [GSK1379746]: the “%Inh” value stood at 0% in assay [1]; 0% in assay [2]; 0% in assay [3]; 0% in assay [4]; 12% in assay [5]; 0% in assay [6]. Besides, the “%Inh” value in [7] amounted to 34%; in [8], 71%; in [9] it was 86%; in assay [10], 11%; in [11], 13%; in assay [12], 7%. In addition, the “%Inh” value in [13] amounted to 0%; in [14], 8%; in assay [15], 33%; in [16], 51%; in [17], 0%; in assay [18], 0%. Besides, the “%Inh” value is given as 3% in assay [19] and 9% in [20].
Consider `CNc1nc(-c2ccc3c(N)n[nH]c3c2)cc(N2C[C@@H](C(=O)Nc3ccccc3)CC[C@H]2C)n1` [GSK2298859], for which the “%Inh” value came out at 0% in [1]; 0% in assay [2]; 0% in [3]; 0% in assay [4]; 3% in [5]; 0% in assay [6]. Moreover, the “%Inh” value in assay [7] came out at 77%; in assay [8], 2%; in [9], 0%; in assay [10], 0%; in assay [11], 0%; in assay [12] it was 6%. Further, the “%Inh” value came to 21% in assay [13]; 10% in assay [14]; 22% in assay [15]; 13% in [16]; 0% in assay [17]; 0% in assay [18]. In addition, the “%Inh” value in assay [19] and in assay [20] was 0% throughout.
Take `CNCc1ccc2nc(NC(=O)c3ccc(C(C)(C)C)cc3)cn2c1`: the “%Inh” value amounted to 0% in [1]; 0% in assay [2]; 8% in assay [3]; 0% in [4]; 1% in assay [5]; 6% in [6]. The “%Inh” value in assay [7] is listed as 39%; in assay [8], 58%; in [9], 28%; in assay [10], 1%; in assay [11], 0%; in assay [12], 0%. Moreover, the “%Inh” value in assay [13] came out at 0%; in [14], 8%; in assay [15], 0%; in assay [16] it was 24%; in assay [17], 0%; in assay [18] it was 20%. Also, the figures for the “%Inh” value in assay [19] and in [20] were 15% and 58%, respectively.
Consider `COc1ccc(CSc2nnc(-c3ccc4nccn4c3)o2)cc1C(F)(F)F`, for which the “%Inh” value in assay [1] is on record as 6%; in assay [2] it was 13%; in [3] it was 0%; in assay [4] it was 0%; in assay [5], 3%; in assay [6] it was 0%. The “%Inh” value was found to be 18% in assay [7]; 0% in [8]; 38% in [9]; 0% in assay [10]; 0% in assay [11]; 1% in [12]. The “%Inh” value in [13] is on record as 64%; in assay [14], 6%; in assay [15] it was 8%; in assay [16], 5%; in assay [17], 3%; in assay [18], 0%. In addition, the “%Inh” value amounted to 4% in assay [19] and 0% in [20].
In the case of `CC(C)c1cc(-c2ccc3c(N)n[nH]c3c2)nc(N)n1` [GSK2250882], the “%Inh” value in assay [1] was determined as 2%; in assay [2] it was 0%; in assay [3] it was 14%; in assay [4] it was 0%; in assay [5], 14%; in [6] it was 0%. In addition, the “%Inh” value came to 0% in assay [7]; 0% in assay [8]; 0% in assay [9]; 0% in assay [10]; 6% in assay [11]; 20% in assay [12]. The “%Inh” value in assay [13] was 10%; in assay [14] it was 0%; in assay [15], 20%; in assay [16], 2%; in assay [17], 0%; in [18], 6%. Further, the “%Inh” value is 0% in assay [19] and 9% in assay [20].
Regarding `Nc1ncnc2occ(-c3ccc4c(c3)CCN4C(=O)Cc3cc(F)ccc3F)c12` [GSK2645446], the “%Inh” value in assay [1], in [2], in [3], in assay [4], in assay [5] and in assay [6] was 0% throughout. The “%Inh” value in [7] stood at 9%; in assay [8] it was 0%; in [9] it was 0%; in assay [10], 0%; in assay [11], 0%; in assay [12], 4%. Moreover, the “%Inh” value in assay [13] turned out to be 0%; in [14] it was 0%; in assay [15], 2%; in assay [16] it was 3%; in assay [17], 0%; in assay [18], 0%. For the same compound, the “%Inh” value in [19] and in [20] was 0% in each case.
